Here are results for one compound from the supplement of paper PMC11732987, “Enantioselective OTUD7B fragment discovery through chemoproteomics screening and high-throughput optimisation” (Communications Chemistry, 2025).

Holding throughout (test): log2 ratio of Biotin-Ahx-Ub-VS probe labelling (fragment/DMSO); higher = less target engagement (more negative = stronger competition), active = hit call of the paper (q ≤ 0.05, log2 ratio ≤ -1)
Common to all, as to settings: compound concentration: 200 uM; treatment time: 3 h

For one experiment, the target named is T1, USP19 (UniProt O94966).
T1 sequence (whole entry): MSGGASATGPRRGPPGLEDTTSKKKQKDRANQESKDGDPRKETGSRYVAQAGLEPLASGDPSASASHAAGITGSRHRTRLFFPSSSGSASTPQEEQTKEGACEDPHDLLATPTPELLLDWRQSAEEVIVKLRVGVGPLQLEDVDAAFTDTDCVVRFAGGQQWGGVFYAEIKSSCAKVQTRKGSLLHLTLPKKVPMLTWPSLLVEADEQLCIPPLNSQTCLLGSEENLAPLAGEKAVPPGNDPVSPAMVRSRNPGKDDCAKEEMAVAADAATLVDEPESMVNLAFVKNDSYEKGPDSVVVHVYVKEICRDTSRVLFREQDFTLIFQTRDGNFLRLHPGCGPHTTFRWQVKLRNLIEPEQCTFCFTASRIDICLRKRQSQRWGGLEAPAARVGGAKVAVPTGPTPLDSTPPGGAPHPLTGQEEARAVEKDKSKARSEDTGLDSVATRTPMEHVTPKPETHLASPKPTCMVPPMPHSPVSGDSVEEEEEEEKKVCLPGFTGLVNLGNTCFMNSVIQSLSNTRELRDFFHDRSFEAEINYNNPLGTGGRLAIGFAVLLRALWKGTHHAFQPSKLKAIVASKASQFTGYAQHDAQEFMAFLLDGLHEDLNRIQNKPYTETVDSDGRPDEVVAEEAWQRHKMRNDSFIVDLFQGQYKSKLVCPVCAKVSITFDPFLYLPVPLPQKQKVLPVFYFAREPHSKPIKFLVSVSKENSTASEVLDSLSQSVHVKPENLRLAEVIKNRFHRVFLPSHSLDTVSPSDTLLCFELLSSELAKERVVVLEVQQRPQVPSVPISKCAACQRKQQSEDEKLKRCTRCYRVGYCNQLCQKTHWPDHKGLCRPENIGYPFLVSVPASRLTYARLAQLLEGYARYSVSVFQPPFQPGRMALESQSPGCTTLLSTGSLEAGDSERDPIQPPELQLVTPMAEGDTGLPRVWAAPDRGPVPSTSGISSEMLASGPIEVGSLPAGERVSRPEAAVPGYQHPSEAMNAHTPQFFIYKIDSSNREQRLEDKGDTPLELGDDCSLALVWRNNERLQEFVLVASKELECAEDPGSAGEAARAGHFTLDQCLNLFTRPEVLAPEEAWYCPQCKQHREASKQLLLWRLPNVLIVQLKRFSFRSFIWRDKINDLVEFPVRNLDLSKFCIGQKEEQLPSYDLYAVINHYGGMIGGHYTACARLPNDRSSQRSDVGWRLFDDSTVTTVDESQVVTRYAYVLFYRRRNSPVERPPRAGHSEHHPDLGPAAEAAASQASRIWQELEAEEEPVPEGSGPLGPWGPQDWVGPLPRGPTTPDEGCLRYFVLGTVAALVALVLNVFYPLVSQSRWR
The procedure, abridged: (§1)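 Each value is an average log2 ratio of fragment to vehicle, tested by unpaired t-test. The underlying Spectronaut label-free quantities were global-median-normalised, and only proteins with ≥2 unique peptides were included. Triplicate HEK293T lysate samples (495 µg) were exposed to fragment at 200 µM or vehicle for 3 h, then to Biotin-Ahx-Ub-VS at 0.5 µM final for 1 h, before NeutrAvidin enrichment of labelled DUBs, LysC and trypsin digestion, and diaPASEF LC-MS/MS.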

A further experiment has as its target USP24 (UniProt Q9UPU5). The procedure, abridged:
as §1

In a further experiment the target is T2, USP25 (UniProt Q9UHP3).
T2 sequence (whole entry): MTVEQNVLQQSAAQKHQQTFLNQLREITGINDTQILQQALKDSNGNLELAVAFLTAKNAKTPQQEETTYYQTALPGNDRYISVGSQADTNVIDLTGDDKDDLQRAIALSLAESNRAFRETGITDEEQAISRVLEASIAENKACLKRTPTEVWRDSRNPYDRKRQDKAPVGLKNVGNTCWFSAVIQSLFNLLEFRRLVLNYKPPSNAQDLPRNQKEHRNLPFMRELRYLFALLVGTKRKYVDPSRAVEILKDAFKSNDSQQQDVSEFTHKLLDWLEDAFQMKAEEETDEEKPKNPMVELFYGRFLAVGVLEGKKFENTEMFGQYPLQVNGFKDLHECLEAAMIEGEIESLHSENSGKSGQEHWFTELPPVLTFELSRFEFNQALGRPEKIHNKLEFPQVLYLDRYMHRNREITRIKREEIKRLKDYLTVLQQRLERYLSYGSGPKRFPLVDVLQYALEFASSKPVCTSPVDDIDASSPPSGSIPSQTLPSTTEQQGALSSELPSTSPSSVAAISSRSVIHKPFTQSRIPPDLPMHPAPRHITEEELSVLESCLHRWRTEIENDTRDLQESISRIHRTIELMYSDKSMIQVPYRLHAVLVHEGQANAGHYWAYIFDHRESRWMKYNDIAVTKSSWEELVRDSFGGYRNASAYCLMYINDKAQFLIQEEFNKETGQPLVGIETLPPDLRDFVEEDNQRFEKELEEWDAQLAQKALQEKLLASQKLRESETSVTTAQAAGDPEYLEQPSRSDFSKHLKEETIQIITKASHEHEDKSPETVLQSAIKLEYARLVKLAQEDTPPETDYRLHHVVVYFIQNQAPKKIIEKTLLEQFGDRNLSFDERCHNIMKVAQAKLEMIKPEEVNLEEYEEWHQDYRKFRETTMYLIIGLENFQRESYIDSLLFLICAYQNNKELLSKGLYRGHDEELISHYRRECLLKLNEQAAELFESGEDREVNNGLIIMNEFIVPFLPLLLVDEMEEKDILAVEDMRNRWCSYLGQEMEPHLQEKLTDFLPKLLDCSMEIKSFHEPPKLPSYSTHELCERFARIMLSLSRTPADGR
The procedure, abridged:
as §1

Another experiment has as its target T3, USP28 (UniProt Q96RU2).
T3 sequence (whole entry): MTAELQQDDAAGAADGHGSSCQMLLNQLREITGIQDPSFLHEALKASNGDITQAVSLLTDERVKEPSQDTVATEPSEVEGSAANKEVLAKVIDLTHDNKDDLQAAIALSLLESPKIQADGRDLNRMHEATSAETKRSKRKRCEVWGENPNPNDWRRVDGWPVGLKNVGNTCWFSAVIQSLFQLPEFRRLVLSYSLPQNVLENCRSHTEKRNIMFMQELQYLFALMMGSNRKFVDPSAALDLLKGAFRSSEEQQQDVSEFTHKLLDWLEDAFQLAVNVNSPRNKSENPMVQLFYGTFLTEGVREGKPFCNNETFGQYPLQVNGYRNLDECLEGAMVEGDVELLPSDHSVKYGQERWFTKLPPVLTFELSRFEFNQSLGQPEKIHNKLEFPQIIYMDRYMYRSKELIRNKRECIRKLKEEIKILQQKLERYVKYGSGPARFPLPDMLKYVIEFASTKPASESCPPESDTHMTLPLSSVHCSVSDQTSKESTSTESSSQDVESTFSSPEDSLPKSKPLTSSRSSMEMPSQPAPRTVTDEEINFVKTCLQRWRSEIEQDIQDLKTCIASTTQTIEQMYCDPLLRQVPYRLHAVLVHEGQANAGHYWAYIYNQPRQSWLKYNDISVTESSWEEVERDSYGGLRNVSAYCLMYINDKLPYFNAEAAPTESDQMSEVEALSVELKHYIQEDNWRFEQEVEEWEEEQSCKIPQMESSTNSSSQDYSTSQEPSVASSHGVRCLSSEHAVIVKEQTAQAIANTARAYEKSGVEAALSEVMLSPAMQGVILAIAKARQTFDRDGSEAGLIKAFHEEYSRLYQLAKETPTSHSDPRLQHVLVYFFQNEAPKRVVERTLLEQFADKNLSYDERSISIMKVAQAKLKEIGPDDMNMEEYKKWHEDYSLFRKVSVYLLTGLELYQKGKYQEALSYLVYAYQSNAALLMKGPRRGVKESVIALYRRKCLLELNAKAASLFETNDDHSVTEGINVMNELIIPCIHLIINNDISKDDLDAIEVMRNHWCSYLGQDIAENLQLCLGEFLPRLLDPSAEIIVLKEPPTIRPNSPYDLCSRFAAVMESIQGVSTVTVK
The method, boiled down: as §1

The structures appear in SMILES notation. A number with no mark means an inactive call.

USP24, sequence (Q9UPU5 whole entry): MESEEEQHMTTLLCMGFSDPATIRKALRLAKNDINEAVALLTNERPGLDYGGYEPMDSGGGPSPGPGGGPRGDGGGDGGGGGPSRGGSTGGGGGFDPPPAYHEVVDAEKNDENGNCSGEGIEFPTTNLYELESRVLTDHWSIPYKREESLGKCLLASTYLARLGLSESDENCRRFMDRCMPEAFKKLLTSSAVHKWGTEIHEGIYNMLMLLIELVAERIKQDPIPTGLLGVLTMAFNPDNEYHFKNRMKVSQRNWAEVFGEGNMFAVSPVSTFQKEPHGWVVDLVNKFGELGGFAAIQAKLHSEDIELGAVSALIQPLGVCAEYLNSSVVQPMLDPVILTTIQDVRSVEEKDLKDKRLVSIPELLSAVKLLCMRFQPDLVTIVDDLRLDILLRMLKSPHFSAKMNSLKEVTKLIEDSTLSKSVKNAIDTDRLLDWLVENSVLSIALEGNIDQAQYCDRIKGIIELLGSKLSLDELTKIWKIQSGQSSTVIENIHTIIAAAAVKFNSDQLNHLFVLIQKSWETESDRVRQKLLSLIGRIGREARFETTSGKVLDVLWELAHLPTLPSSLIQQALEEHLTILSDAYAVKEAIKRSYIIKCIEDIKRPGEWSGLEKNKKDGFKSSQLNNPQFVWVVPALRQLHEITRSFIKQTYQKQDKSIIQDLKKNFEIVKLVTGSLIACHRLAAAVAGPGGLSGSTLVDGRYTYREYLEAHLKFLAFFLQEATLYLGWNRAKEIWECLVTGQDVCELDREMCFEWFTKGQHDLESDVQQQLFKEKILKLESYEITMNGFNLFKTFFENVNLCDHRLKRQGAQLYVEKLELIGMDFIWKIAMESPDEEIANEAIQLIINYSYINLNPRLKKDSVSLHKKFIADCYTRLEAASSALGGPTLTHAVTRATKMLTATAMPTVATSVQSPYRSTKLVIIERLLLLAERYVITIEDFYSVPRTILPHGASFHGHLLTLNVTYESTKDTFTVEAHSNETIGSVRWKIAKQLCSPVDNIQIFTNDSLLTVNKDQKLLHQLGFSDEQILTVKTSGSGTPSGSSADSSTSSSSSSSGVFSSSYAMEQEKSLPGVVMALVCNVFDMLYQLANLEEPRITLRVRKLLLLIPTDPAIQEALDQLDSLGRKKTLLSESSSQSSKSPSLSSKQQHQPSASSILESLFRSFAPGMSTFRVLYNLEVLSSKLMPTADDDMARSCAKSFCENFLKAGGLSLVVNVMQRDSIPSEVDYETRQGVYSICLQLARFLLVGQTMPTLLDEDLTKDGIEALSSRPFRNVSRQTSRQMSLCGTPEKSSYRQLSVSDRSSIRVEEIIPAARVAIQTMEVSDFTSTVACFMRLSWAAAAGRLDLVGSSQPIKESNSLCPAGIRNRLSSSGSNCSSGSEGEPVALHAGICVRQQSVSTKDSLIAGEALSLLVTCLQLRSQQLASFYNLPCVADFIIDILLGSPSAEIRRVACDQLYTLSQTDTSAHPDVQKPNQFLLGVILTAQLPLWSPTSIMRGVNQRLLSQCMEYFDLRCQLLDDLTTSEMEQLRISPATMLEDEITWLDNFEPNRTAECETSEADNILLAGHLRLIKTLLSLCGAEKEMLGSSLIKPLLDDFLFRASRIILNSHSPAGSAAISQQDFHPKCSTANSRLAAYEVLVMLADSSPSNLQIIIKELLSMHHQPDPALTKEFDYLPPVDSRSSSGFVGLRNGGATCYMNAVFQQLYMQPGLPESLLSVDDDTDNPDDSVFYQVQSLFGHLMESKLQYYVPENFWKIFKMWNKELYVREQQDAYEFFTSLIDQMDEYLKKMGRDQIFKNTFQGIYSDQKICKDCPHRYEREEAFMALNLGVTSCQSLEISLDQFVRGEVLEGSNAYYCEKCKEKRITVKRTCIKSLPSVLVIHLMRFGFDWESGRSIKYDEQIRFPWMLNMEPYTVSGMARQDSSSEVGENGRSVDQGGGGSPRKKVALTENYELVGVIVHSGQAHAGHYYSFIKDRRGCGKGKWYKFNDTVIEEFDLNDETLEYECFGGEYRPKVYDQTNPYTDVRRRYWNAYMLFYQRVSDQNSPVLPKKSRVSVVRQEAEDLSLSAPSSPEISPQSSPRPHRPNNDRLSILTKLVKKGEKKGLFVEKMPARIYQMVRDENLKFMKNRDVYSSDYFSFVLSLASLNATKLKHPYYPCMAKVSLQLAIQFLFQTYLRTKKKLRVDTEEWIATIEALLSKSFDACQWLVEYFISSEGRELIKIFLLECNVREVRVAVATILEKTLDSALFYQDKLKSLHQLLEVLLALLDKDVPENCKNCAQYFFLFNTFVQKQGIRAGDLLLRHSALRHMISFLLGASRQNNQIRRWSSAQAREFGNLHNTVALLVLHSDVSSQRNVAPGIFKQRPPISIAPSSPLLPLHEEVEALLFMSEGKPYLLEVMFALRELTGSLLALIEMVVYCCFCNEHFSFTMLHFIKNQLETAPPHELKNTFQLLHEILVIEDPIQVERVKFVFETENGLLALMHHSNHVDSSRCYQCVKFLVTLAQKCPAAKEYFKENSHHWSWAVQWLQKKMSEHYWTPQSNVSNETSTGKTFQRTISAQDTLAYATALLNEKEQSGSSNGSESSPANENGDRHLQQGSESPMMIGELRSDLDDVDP

As to `Cc1cccc(NC(=O)CCl)c1C`, the “log2 ratio of Biotin-Ahx-Ub-VS probe labelling” value in the experiment with USP19 is -0.393; with USP24, -0.573; with USP25 it was -1.06 (active); with USP28 it was -1.32 (active).
